Test results reported in PubChem BioAssay (NCI).
About 83,000 compounds went through this panel and 20% of them were active in at least one assay; those are over-represented in the sample as a whole.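 Single-concentration screen, 48 h exposure, 96-well plates. Endpoint: percent growth. Below 10 = active.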 Unmarked numbers belong to inactive results. Activity calls are given as the source filed them.

Each molecule was assayed on MDA-MB-468 breast (assay: NCI-60 one-dose screen, 48 h (100 = growth as untreated, 0 = no growth, -100 = all killed)). Conditions: 10 µM unless noted.
`CC(=O)O[C@H]1CC[C@]2(C)[C@H]3CC=C4[C@@H]5CC(C)(C)CC[C@]5(C(=O)NCCNCCNCCN)CC[C@@]4(C)[C@]3(C)CC[C@H]2C1(C)C` was tested, and the growth was -14.5% (active). For `C#C[C@]1(O)CC[C@H]2[C@@H]3CC=C4c5sc(-c6ccc7c(c6)OCO7)nc5CC[C@]4(C)[C@H]3CC[C@@]21C`, the growth was 51.5%. For `COc1cc(C(N)=O)cc(OC)c1OC`, the growth was 103%. `CCS(=O)(=O)Nc1cccc(Nc2c3cccc(C)c3nc3c(C)cccc23)c1OC` was tested, and the growth was 37.7%. With `O=C(CCl)N1CCCc2ccccc21` the growth was 80.9%. `CCC1CCc2nc3sc(C(=O)Nc4cccc(F)c4)c(N)c3cc2C1` (stereo not given) showed a growth of 23.4%. In the case of `COc1cc(-c2cc(=O)oc3cc(O)ccc23)cc(OC)c1OC`, the growth was 74.2%. With `COc1ccc2nc(-c3ccc(Cl)cc3)cc(-c3nnc(SC/C(=N/O)c4ccccc4)o3)c2c1` the growth was 9.96% (active). In the case of `O=C(NCO)c1ccccc1`, the growth was 110%. Molecule `CC(=O)Oc1ccc(Cl)cc1CN(C(C)=O)C1CCCCC1` has a growth of 101%. For `COc1cc2c(cc1OC)C(Sc1ccc(Cl)cc1)c1c(nc(N)c(C#N)c1N)O2` (stereo not given), the growth was -23.6% (active). For `COCCn1cc(-c2nc(-c3cn(CCOC)c4ncccc34)cs2)c2cc(F)ccc21`, the growth was -10.9% (active). In the case of `Cc1cc2nc(CO)[nH]c2cc1C`, the growth was 135%. Work on `O=C(CC(=O)c1cccc(Cl)c1)c1cccc(Cl)c1` yielded a growth of 41.7%. For `COc1ccc(C(C#N)=C2C=CC(=NO)C=C2)cc1`, the growth was -7.26% (active). Work on `CC1OC(O[C@H]2/C=C/C=C/C=C/C=C/C=C/C=C/C=C/[C@H](C)[C@@H](O)[C@@H](C)[C@H](C)OC(=O)CC(O)CC(O)CCC(O)C(O)CC(O)C[C@]3(O)C[C@H](O)C(C(=O)O)C(C2)O3)C(O)[C@H](N)C1O` (stereo not given in full) yielded a growth of 83.3%. In the case of `CC(=O)Oc1ccc(/C=N/NC(N)=S)nc1`, the growth was -13.9% (active). For `N=c1c2c(-c3ccccc3)c(-c3ccccc3)n(Cc3ccccc3)c2ncn1CCCO`, the growth was -0.433% (active). Molecule `Cc1[nH]n(-c2cccc(Cl)c2)c(=O)c1/C=C1\C=c2ccccc2=CC1=O` has a growth of 34.5%. `O=c1c2cc(F)ccc2sc2c(NCCN3CCCCC3)nc3ccccc3c12` was tested, and the growth was 6.41% (active). Work on `CN(C)CSc1nc2ccccc2s1` yielded a growth of 110%. Work on `CNC(=O)NN` yielded a growth of 107%. In the case of `COc1ccc2sc(-n3nc4nc5n(c(=O)c4c3N)-c3ccccc3Sc3ccccc3-5)nc2c1`, the growth was 88.9%. In the case of `CCOc1ccc(I)cc1`, the growth was 105%. In the case of `CC1C2CCC(C2)C1COCCOCCO` (stereo not given), the growth was 102%. `CCOC(=O)c1c(NC(=O)c2cccc(C(F)(F)F)c2)sc2cc(O)ccc12` gave a growth of 85.4%. `O=c1oc2c(cnc3ccccc32)cc1-c1ccsc1` showed a growth of 85.5%. For `O=C(/C=C/c1ccc(O)c(O)c1)N1CCN(c2ccc(Cl)cc2)CC1`, the growth was 39.7%. With `O=C(Nc1ccc(Oc2ccc(F)cc2)c(Cl)c1)c1cccnc1` the growth was 57.2%. For `Fc1cc(Nc2ccc3c(OCCCN4CCOCC4)cccc3n2)ccc1Cl`, the growth was 28.5%. `C/C(O)=C(/C=N/C(=S)Nc1ccccc1)C(=O)Nc1ccccc1C` showed a growth of 99.7%. Work on `CC(C)OC(=O)[C@H](C)N[P@@](=O)(OC[C@@]1(C)O[C@@H](n2cc(F)c(N)nc2=O)C[C@@H]1O[P@](=O)(N[C@@H](C)C(=O)OC(C)C)Oc1ccccc1)Oc1ccccc1` yielded a growth of 97.9%. Work on `COCCn1cc(-c2csc(-c3cn(C)c4ccc(Br)cc34)n2)c2cccnc21` yielded a growth of 54.8%. With `CCc1ccc2c(c1)N(CCO)C1=C(C(=O)OC1)C2c1cccc(Br)c1` (stereo not given) the growth was 25.8%. Molecule `CC(=O)[C@@H]1CC[C@]2(C(=O)O)CC[C@]3(C)[C@H](CC[C@@H]4[C@@]5(C)Cc6c([nH]c7ccccc67)C(C)(C)[C@@H]5CC[C@]43C)[C@@H]12` has a growth of 82%. In the case of `CCN(CC)CCCN1C(=O)c2c(c(C)c3c(oc4cc(OC)ccc43)c2C)C1=O`, the growth was 116%. In the case of `CCCCCCCCn1ccc2cc(NC(=O)CN3CCN(c4nc(C)cc(N5CCCCC5)n4)CC3)ccc21`, the growth was 73.2%. Molecule `CCCCn1c(=O)c(-c2cc(-c3ccc(Cl)cc3)nc(-c3ccc(Cl)cc3)c2)cc2ccc(Cl)cc21` has a growth of 95%. With `CC(C)C[C@H](NC(=O)/C=C/Cn1ccc2ccccc2c1=O)B(O)O` the growth was -6.84% (active). `Cc1ccc(Nc2oc(-c3ccccc3)nc2[P+](c2ccccc2)(c2ccccc2)c2ccccc2)cc1` was tested, and the growth was -77.1% (active).
